In the supplement of paper PMC8728848:
Many of the other results were omitted from the sample, so the strongest signals are more common in it than they were.

Legend:
Assay in all cases: glycan array binding signal (z-score within array); higher = stronger binding
Conditions in all cases: glycan notation: IUPAC condensed, linker removed
[1] = target: Fuc(a1-2)Gal(b1-4)GlcNAc(b1-2)Man(a1-3)[Fuc(a1-2)Gal(b1-4)GlcNAc(b1-2)Man(a1-6)]Man(b1-4)GlcNAc(b1-4)GlcNAc
Outline: (§1)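 The binding signal is a Z-score computed within each array and averaged over linkers. Arrays of the same protein sequence at different concentrations or buffers were also averaged together. Data originate from 3228 arrays in the Consortium for Functional Glycomics database, kept only where the protein sequence was available.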

[2] = target: Fuc(a1-2)Gal(b1-4)GlcNAc(b1-2)[Fuc(a1-2)Gal(b1-4)GlcNAc(b1-4)]Man(a1-3)[Fuc(a1-2)Gal(b1-4)GlcNAc(b1-2)Man(a1-6)]Man(b1-4)GlcNAc(b1-4)GlcNAc
Outline: as §1

[3] = target: Fuc(a1-2)Gal(b1-4)GlcNAc(b1-3)Gal(b1-4)GlcNAc
Outline: as §1

Fuc(a1-2)[Gal(a1-3)]Gal = target: Fuc(a1-2)[Gal(a1-3)]Gal
Outline: as §1

[4] = target: Fuc(a1-2)[Gal(a1-3)]Gal(b1-3)GalNAc(b1-3)Gal(a1-4)Gal(b1-4)Glc
Outline: as §1

[5] = target: Fuc(a1-3)[Gal(b1-4)]GlcNAc
Outline: as §1

Gal(a1-3)Gal = target: Gal(a1-3)Gal
Outline: as §1

[6] = target: Gal(a1-4)Gal(b1-4)GlcNAc(b1-2)Man(a1-3)[Gal(a1-4)Gal(b1-4)GlcNAc(b1-2)Man(a1-6)]Man(b1-4)GlcNAc(b1-4)GlcNAc
Outline: as §1

[7] = target: Gal(b1-3)GlcNAc(b1-2)Man(a1-3)[Gal(b1-3)GlcNAc(b1-2)Man(a1-6)]Man(b1-4)GlcNAc(b1-4)GlcNAc
Outline: as §1

[8] = target: Gal(b1-3)GlcNAc(b1-3)Gal(b1-3)GlcNAc
Outline: as §1

[9] = target: Gal(b1-3)GlcNAc(b1-3)Gal(b1-4)GlcNAc(b1-2)Man(a1-3)[Gal(b1-3)GlcNAc(b1-3)Gal(b1-4)GlcNAc(b1-2)Man(a1-6)]Man(b1-4)GlcNAc(b1-4)GlcNAc
Outline: as §1

[10] = target: Gal(b1-3)[Fuc(a1-4)]GlcNAc
Outline: as §1

[11] = target: Gal(b1-4)GlcNAc(b1-2)Man(a1-3)Man(b1-4)GlcNAc(b1-4)GlcNAc
Outline: as §1

[12] = target: Gal(b1-4)GlcNAc(b1-2)Man(a1-3)[Gal(b1-4)GlcNAc(b1-2)Man(a1-6)]Man(b1-4)GlcNAc(b1-4)GlcNAc
Outline: as §1

[13] = target: Gal(b1-4)GlcNAc(b1-2)Man(a1-3)[Gal(b1-4)GlcNAc(b1-2)Man(a1-6)]Man(b1-4)GlcNAc(b1-4)[Fuc(a1-6)]GlcNAc
Outline: as §1

[14] = target: Gal(b1-4)GlcNAc(b1-2)Man(a1-3)[Gal(b1-4)GlcNAc(b1-2)Man(a1-6)][GlcNAc(b1-4)]Man(b1-4)GlcNAc(b1-4)[Fuc(a1-6)]GlcNAc
Outline: as §1

[15] = target: Gal(b1-4)GlcNAc(b1-2)Man(a1-3)[GlcNAc(b1-2)Man(a1-6)]Man(b1-4)GlcNAc(b1-4)GlcNAc
Outline: as §1

[16] = target: Gal(b1-4)GlcNAc(b1-2)Man(a1-3)[Man(a1-6)]Man(b1-4)GlcNAc(b1-4)GlcNAc
Outline: as §1

[17] = target: Gal(b1-4)GlcNAc(b1-2)[Gal(b1-4)GlcNAc(b1-4)]Man(a1-3)[GlcNAc(b1-4)][Gal(b1-4)GlcNAc(b1-2)[Gal(b1-4)GlcNAc(b1-6)]Man(a1-6)]Man(b1-4)GlcNAc(b1-4)GlcNAc
Outline: as §1

[18] = target: Gal(b1-4)GlcNAc(b1-2)[Gal(b1-4)GlcNAc(b1-6)]Man(a1-6)[Gal(b1-4)GlcNAc(b1-2)Man(a1-3)]Man(b1-4)GlcNAc(b1-4)GlcNAc
Outline: as §1

[19] = target: Gal(b1-4)GlcNAc(b1-2)[Gal(b1-4)GlcNAc(b1-6)]Man(a1-6)[Gal(b1-4)GlcNAc(b1-2)Man(a1-3)]Man(b1-4)GlcNAc(b1-4)[Fuc(a1-6)]GlcNAc
Outline: as §1

[20] = target: Gal(b1-4)GlcNAc(b1-3)Gal(b1-4)GlcNAc(b1-3)Gal(b1-4)GlcNAc
Outline: as §1

Gal6S(b1-4)GlcNAc6S = target: Gal6S(b1-4)GlcNAc6S
Outline: as §1

GalNAc(a1-3)GalNAc = target: GalNAc(a1-3)GalNAc
Outline: as §1

[21] = target: GalNAc(a1-3)GalNAc(b1-3)Gal(a1-4)Gal(b1-4)GlcNAc
Outline: as §1

GalNAc(b1-6)GalNAc = target: GalNAc(b1-6)GalNAc
Outline: as §1

GlcA(b1-3)GlcNAc = target: GlcA(b1-3)GlcNAc
Outline: as §1

[22] = target: GlcA3S(b1-3)Gal(b1-4)GlcNAc(b1-2)Man
Outline: as §1

GlcNAc(b1-3)Gal(b1-4)Glc = target: GlcNAc(b1-3)Gal(b1-4)Glc
Outline: as §1

[23] = target: GlcNAc(b1-3)Gal(b1-4)GlcNAc(b1-3)GalNAc
Outline: as §1

[24] = target: GlcNAc(b1-4)GlcNAc(b1-4)GlcNAc
Outline: as §1

[25] = target: Man(a1-3)[Man(a1-6)]Man(a1-6)[Man(a1-2)Man(a1-3)]Man(b1-4)GlcNAc(b1-4)GlcNAc
Outline: as §1

[26] = target: Man(a1-3)[Man(a1-6)]Man(a1-6)[Man(a1-3)]Man
Outline: as §1

[27] = target: Man(a1-3)[Man(a1-6)]Man(a1-6)[Man(a1-3)]Man(b1-4)GlcNAc(b1-4)GlcNAc
Outline: as §1

[28] = target: Man(a1-3)[Man(a1-6)]Man(b1-4)GlcNAc(b1-4)[Fuc(a1-6)]GlcNAc
Outline: as §1

[29] = target: Neu5Ac(a2-3)Gal(b1-3)GlcNAc(b1-2)Man(a1-3)[Neu5Ac(a2-3)Gal(b1-3)GlcNAc(b1-2)Man(a1-6)]Man(b1-4)GlcNAc(b1-4)GlcNAc
Outline: as §1

[30] = target: Neu5Ac(a2-3)Gal(b1-3)GlcNAc(b1-3)Gal(b1-3)GlcNAc
Outline: as §1

[31] = target: Neu5Ac(a2-3)Gal(b1-3)GlcNAc(b1-6)GalNAc
Outline: as §1

Neu5Ac(a2-6)Gal = target: Neu5Ac(a2-6)Gal
Outline: as §1

Neu5Ac(a2-6)Gal(b1-4)Glc = target: Neu5Ac(a2-6)Gal(b1-4)Glc
Outline: as §1

[32] = target: Neu5Ac(a2-6)Gal(b1-4)GlcNAc
Outline: as §1

[33] = target: Neu5Ac(a2-6)Gal(b1-4)GlcNAc(b1-2)Man(a1-6)[Gal(b1-4)GlcNAc(b1-2)Man(a1-3)]Man(b1-4)GlcNAc(b1-4)GlcNAc
Outline: as §1

[34] = target: Neu5Ac(a2-6)Gal(b1-4)GlcNAc(b1-3)Gal(b1-4)GlcNAc(b1-3)Gal(b1-4)GlcNAc
Outline: as §1

[35] = target: Neu5Ac(a2-6)Gal(b1-4)GlcNAc(b1-6)[Gal(b1-3)]GalNAc
Outline: as §1

Neu5Ac(a2-8)Neu5Ac = target: Neu5Ac(a2-8)Neu5Ac
Outline: as §1

[36] = target: Neu5Ac(a2-8)Neu5Ac(a2-3)Gal(b1-4)GlcNAc
Outline: as §1

[37] = target: Neu5Ac(a2-8)Neu5Ac(a2-8)Neu5Ac(a2-8)Neu5Ac(a2-3)[GalNAc(b1-4)]Gal(b1-4)Glc
Outline: as §1

[38] = target: Neu5Gc(a2-3)Gal(b1-4)GlcNAc(b1-3)Gal(b1-4)GlcNAc(b1-2)Man(a1-3)[Neu5Gc(a2-3)Gal(b1-4)GlcNAc(b1-3)Gal(b1-4)GlcNAc(b1-2)Man(a1-6)]Man(b1-4)GlcNAc(b1-4)GlcNAc
Outline: as §1

[39] = target: Neu5Gc(a2-8)Neu5Gc(a2-3)Gal(b1-4)GlcNAc
Outline: as §1

B1: BDCA-2 (Homo sapiens), Q8WTT0 (protein)
chain: MVPEEEPQDREKGLWWFQLKVWSMAVVSILLLSVCFTVSSVVPHNFMYSKTVKRLSKLREYQQYHPSLTCVMEGKDIEDWSCCPTPWTSFQSSCYFISTGMQSWTKSQKNCSVMGADLVVINTREEQDFIIQNLKRNSSYFLGLSDPGGRRHWQWVDQTPYNENVTFWHSGEPNNLDERCAIINFRSSEEWGWNDIHCHVPQKSICKMKKIYI
Q: For B1, which “glycan array binding signal (z-score)” value [1] is on record?
A: -0.085

Q: What about the “glycan array binding signal (z-score)” value [2] of the same binder?
A: -0.163

Q: What about the “glycan array binding signal (z-score)” value [3] of the same binder?
A: -0.038

Q: What about the “glycan array binding signal (z-score)” value (Fuc(a1-2)[Gal(a1-3)]Gal) of the same binder?
A: -0.099

Q: And the “glycan array binding signal (z-score)” value [4]?
A: -0.11

Q: And the “glycan array binding signal (z-score)” value [5]?
A: -0.224

Q: What about the “glycan array binding signal (z-score)” value (Gal(a1-3)Gal) of the same binder?
A: -0.284

Q: What about the “glycan array binding signal (z-score)” value [6] of the same binder?
A: 8.11

Q: And the “glycan array binding signal (z-score)” value [7]?
A: 7.94

Q: What about the “glycan array binding signal (z-score)” value [8] of the same binder?
A: -0.16

Q: What about the “glycan array binding signal (z-score)” value [9] of the same binder?
A: -0.163

Q: And the “glycan array binding signal (z-score)” value [10]?
A: -0.188

Q: And the “glycan array binding signal (z-score)” value [11]?
A: 5.76

Q: What about the “glycan array binding signal (z-score)” value [12] of the same binder?
A: 8.18

Q: What about the “glycan array binding signal (z-score)” value [13] of the same binder?
A: 3.64

Q: And the “glycan array binding signal (z-score)” value [14]?
A: 3.96

Q: What about the “glycan array binding signal (z-score)” value [15] of the same binder?
A: 6.87

Q: And the “glycan array binding signal (z-score)” value [16]?
A: 3.54

Q: What about the “glycan array binding signal (z-score)” value [17] of the same binder?
A: -0.146

Q: What about the “glycan array binding signal (z-score)” value [18] of the same binder?
A: 6.95

Q: What about the “glycan array binding signal (z-score)” value [19] of the same binder?
A: 8.21

Q: What about the “glycan array binding signal (z-score)” value [20] of the same binder?
A: -0.237

Q: What about the “glycan array binding signal (z-score)” value (Gal6S(b1-4)GlcNAc6S) of the same binder?
A: -0.168

Q: And the “glycan array binding signal (z-score)” value (GalNAc(a1-3)GalNAc)?
A: -0.119

Q: What about the “glycan array binding signal (z-score)” value [21] of the same binder?
A: -0.114

Q: What about the “glycan array binding signal (z-score)” value (GalNAc(b1-6)GalNAc) of the same binder?
A: -0.153

Q: What about the “glycan array binding signal (z-score)” value (GlcA(b1-3)GlcNAc) of the same binder?
A: -0.153

Q: What about the “glycan array binding signal (z-score)” value [22] of the same binder?
A: -0.151

Q: What about the “glycan array binding signal (z-score)” value (GlcNAc(b1-3)Gal(b1-4)Glc) of the same binder?
A: 0.173

Q: What about the “glycan array binding signal (z-score)” value [23] of the same binder?
A: -0.167

Q: What about the “glycan array binding signal (z-score)” value [24] of the same binder?
A: -0.228

Q: And the “glycan array binding signal (z-score)” value [25]?
A: -0.087

Q: And the “glycan array binding signal (z-score)” value [26]?
A: -0.163

Q: What about the “glycan array binding signal (z-score)” value [27] of the same binder?
A: -0.184

Q: What about the “glycan array binding signal (z-score)” value [28] of the same binder?
A: -0.173

Q: And the “glycan array binding signal (z-score)” value [29]?
A: -0.169

Q: What about the “glycan array binding signal (z-score)” value [30] of the same binder?
A: -0.196

Q: And the “glycan array binding signal (z-score)” value [31]?
A: -0.169

Q: And the “glycan array binding signal (z-score)” value (Neu5Ac(a2-6)Gal)?
A: -0.173

Q: What about the “glycan array binding signal (z-score)” value (Neu5Ac(a2-6)Gal(b1-4)Glc) of the same binder?
A: -0.252

Q: And the “glycan array binding signal (z-score)” value [32]?
A: -0.282

Q: And the “glycan array binding signal (z-score)” value [33]?
A: 11.8

Q: And the “glycan array binding signal (z-score)” value [34]?
A: -0.186

Q: And the “glycan array binding signal (z-score)” value [35]?
A: -0.164

Q: And the “glycan array binding signal (z-score)” value (Neu5Ac(a2-8)Neu5Ac)?
A: -0.243

Q: And the “glycan array binding signal (z-score)” value [36]?
A: -0.192

Q: And the “glycan array binding signal (z-score)” value [37]?
A: -0.318

Q: What about the “glycan array binding signal (z-score)” value [38] of the same binder?
A: -0.153

Q: And the “glycan array binding signal (z-score)” value [39]?
A: -0.189
